Sampled rows, rich in hits. Any-hit rate of the full collection: about 1.5%.
Cardiac RTF inh: cardiac RTF calcium sensitivity inhibitors, primary screen, biochemical, IANBD-TnC fluorescence, EC70 calcium; Troponin I, cardiac muscle (Homo sapiens) + Troponin T, cardiac muscle (Homo sapiens) + …; AID 493244, 2011; IANBD-labeled cardiac RTF, Ca2+ fluorescence; inhibition, % at 7.15 µM; 0.12% of 340,000 active;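 active = inhibition above the mean inhibition of all tested compounds plus 3 SD, cut at about 17% in these data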;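 note: assay run at fixed EC70 calcium of 1.6 mM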
CRFBP-R2 agonist: agonists of CRF-BP/CRF-R2 complex, primary screen, cell-based, HEK293, calcium dye fluorescence, uHTS | CRF-binding protein / CRF receptor 2 complex (human) | calcium dye fluorescence (FLIPR); percent of saturating CRF peptide response | activation, % at 13.2 µM | 0.46% of 350,000 active | AID 588473, 2011;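 active = activation of at least 50%, plus an integration ratio under a set limit after plate pattern correction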
IDE cell inh: human IDE inhibitors in live cells, primary screen, fluorescence polarization, HEK cells, FAbetaB substrate. Insulin-degrading enzyme (Homo sapiens), P14735. FAbetaB cleavage. inhibition, % at 5.59 µM. 0.41% of 320,000 active. AID 434962, 2010;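 active = percent inhibition above the average of all tested compounds plus 3 SD, set per screening campaign, cut at about 16% in these data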;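 note: IDE supplied by intact live HEK cells; FP after avidin binding of uncleaved biotin substrate so inhibition keeps polarization high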
IDE act: human IDE activators in live cells, primary screen, fluorescence polarization, HEK cells, FAbeta-B substrate; Insulin-degrading enzyme (Homo sapiens), P14735; FAbeta-B cleavage; 0% vehicle, 100% cell-free pure enzyme wells; activation, % at 5.96 µM; 0.073% of 340,000 active; AID 493087, 2011;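 active = activation above the mean of all tested compounds plus 3 SD, set per screening campaign, cut at about 17% in these data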
TPT1 inh: Candida albicans TPT1 enzyme inhibitors, primary screen, biochemical, fluorescence polarization; 0.81% of 300,000 active; tRNA 2'-phosphotransferase TPT1 (Candida albicans SC5314); recombinant caTPT1, FP RNA substrate dephosphorylation; inhibition, % at 5 µM;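 active = inhibition above the mean of all tested compounds plus 3 SD, set per screening campaign, cut at about 24% in these data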
cardiac RTF act: cardiac RTF calcium sensitivity activators, primary screen, biochemical, IANBD-TnC fluorescence, EC20 calcium; Troponin I, cardiac muscle (Homo sapiens) + Troponin T, cardiac muscle (Homo sapiens) + …; IANBD-labeled TnC RTF fluorescence at EC20 calcium; 0% EC20 calcium, 100% full calcium; activation, % at 7.2 µM; 0.24% of 340,000 active;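 active = activation above the mean over all tested compounds plus 3 SD, cut at about 30% in these data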;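 note: rise in fluorescence read as greater calcium sensitivity of cardiac thin filaments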
TPT1 inh confirm: Candida albicans TPT1 inhibitors, confirmation, biochemical, fluorescence polarization, triplicate. shares compounds with TPT1 inh. recombinant caTPT1, RNase T1 coupled. inhibition, % at 5 µM. 74% of 2,400 active;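 active = inhibition above the primary screen limit, the mean inhibition of all tested compounds plus 3 SD, cut at about 25% in these data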
RNase T1 inh: RNase T1 inhibitors, counter-screen for TPT1 inhibitor project, biochemical, fluorescence polarization; shares compounds with TPT1 inh; RNase T1 cleavage, 1536-well; inhibition, % at 5 µM; 83% of 2,400 active; AID 2153, 2009;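 active = inhibition above the solvent-only control well mean plus 3 SD, limit set per screening run, cut at about 23% in these data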;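 note: inhibitors block cleavage so intact labeled substrate keeps polarization high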
Target sequence (P00651 whole entry, looked up): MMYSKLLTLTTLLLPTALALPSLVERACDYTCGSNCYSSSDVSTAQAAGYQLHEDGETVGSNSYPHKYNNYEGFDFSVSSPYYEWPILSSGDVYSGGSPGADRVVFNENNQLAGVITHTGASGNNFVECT
A number is an active result.

O=C(O)CCN1C(=O)c2ccc(NC(=O)Cc3ccc(Cl)cc3)cc2C1=O was read as Cardiac RTF inh inactive, CRFBP-R2 agonist inactive, IDE cell inh inactive, IDE act inactive, TPT1 inh inactive and cardiac RTF act inactive.
For Cc1ccc(S(=O)(=O)N2CCCCC2)cc1NC(=O)c1cnccn1 the results were Cardiac RTF inh inactive, CRFBP-R2 agonist inactive, IDE act inactive and cardiac RTF act inactive.
For N#Cc1ccc(-c2ccc(OCC(=O)NCC(=O)Nc3ccc(F)c(F)c3F)cc2)cc1 the results were Cardiac RTF inh inactive, CRFBP-R2 agonist inactive, IDE cell inh inactive, IDE act inactive, TPT1 inh inactive and cardiac RTF act inactive.
For CCCn1c(/C=C/c2ccco2)nc2ccccc21 the results were Cardiac RTF inh inactive, CRFBP-R2 agonist inactive, IDE cell inh inactive, IDE act inactive, TPT1 inh 25.0, cardiac RTF act inactive, TPT1 inh confirm 38.3 and RNase T1 inh 50.9.
Screening CC(=O)N1CCc2c(sc(NC(=O)c3ccc(S(=O)(=O)N(C)CC4CCCO4)cc3)c2C(N)=O)C1 (stereo not given) returned CRFBP-R2 agonist inactive.
`CC1CC(C)(C)NC(=S)N1CC(=O)N1CCN(Cc2ccccc2)CC1` (stereo not given) gave Cardiac RTF inh inactive, CRFBP-R2 agonist inactive, IDE cell inh inactive, IDE act inactive, TPT1 inh inactive and cardiac RTF act inactive.
For COc1ccccc1NC(=O)CN1CCN(CC(=O)Nc2ccc(C)c(F)c2)CC1 the results were Cardiac RTF inh inactive, CRFBP-R2 agonist inactive, IDE cell inh inactive, IDE act inactive, TPT1 inh inactive and cardiac RTF act inactive.
CN1C[C@@H]2C(c3ccccc3)C3(c4ccc(C#N)cc4)CC2(C3)[C@H]1c1ccccc1 (stereo not given in full) was read as Cardiac RTF inh inactive, CRFBP-R2 agonist inactive, IDE cell inh inactive, IDE act inactive, TPT1 inh inactive and cardiac RTF act inactive.
Screening CCOC(=O)c1ccccc1NC(=O)COC(=O)C(CCSC)NC(=O)COc1ccccc1 (stereo not given) returned Cardiac RTF inh inactive, CRFBP-R2 agonist inactive, IDE cell inh inactive, IDE act inactive, TPT1 inh inactive and cardiac RTF act inactive.
`O=C(COC(=O)[C@H](Cc1ccccc1)NC(=O)c1ccco1)Nc1ccccc1` gave Cardiac RTF inh inactive, CRFBP-R2 agonist inactive, IDE cell inh inactive, IDE act inactive and cardiac RTF act inactive.
Screening COc1ccc(C(=O)NC(C)c2nnc(SCC(=O)NC3CCCC3)n2C)cc1 (stereo not given) returned Cardiac RTF inh inactive, CRFBP-R2 agonist inactive, IDE cell inh inactive, IDE act inactive, TPT1 inh inactive and cardiac RTF act inactive.
`CCN1CCc2c(sc(NC(=S)NC(=O)c3ccco3)c2C(N)=O)C1` gave CRFBP-R2 agonist inactive, IDE cell inh inactive, TPT1 inh 33, TPT1 inh confirm 32 and RNase T1 inh 42.
O=C(N/N=C/c1ccc(-c2ccccc2C(=O)O)o1)c1cccs1 was read as Cardiac RTF inh inactive, CRFBP-R2 agonist inactive, IDE cell inh inactive, IDE act inactive, TPT1 inh inactive and cardiac RTF act inactive.
`CCSC1=N/C(=C\C=C2/Oc3ccccc3N2CC)C(=O)S1` gave Cardiac RTF inh inactive, CRFBP-R2 agonist inactive, IDE cell inh 20, IDE act inactive, TPT1 inh 138, cardiac RTF act 39, TPT1 inh confirm 148 and RNase T1 inh 143.
For O=C(CCN1C(=O)/C(=C/c2cccs2)SC1=S)Nc1ccc(C(=O)O)cc1 the results were Cardiac RTF inh inactive, CRFBP-R2 agonist inactive, IDE cell inh inactive, IDE act inactive, TPT1 inh 31, cardiac RTF act inactive, TPT1 inh confirm 29 and RNase T1 inh 39.
For CC(Oc1ccccc1)C(=O)N(CCC1=CCCCC1)c1c(N)n(Cc2ccccc2)c(=O)[nH]c1=O (stereo not given) the results were Cardiac RTF inh inactive, CRFBP-R2 agonist inactive, IDE cell inh inactive, IDE act inactive, TPT1 inh inactive and cardiac RTF act inactive.
Screening Cc1cccc(C(CC(=O)N2CCCCC2)c2ccccc2)c1O (stereo not given) returned Cardiac RTF inh inactive, CRFBP-R2 agonist inactive, IDE cell inh inactive, IDE act inactive, TPT1 inh inactive and cardiac RTF act inactive.
Oc1c(C=Nc2ccc(Cl)cn2)sc2ccccc12 was read as Cardiac RTF inh inactive, CRFBP-R2 agonist inactive, IDE cell inh inactive, IDE act inactive, TPT1 inh 30.9, cardiac RTF act inactive, TPT1 inh confirm 38.6 and RNase T1 inh 49.2.
For Cc1cc(NC(=O)COC(=O)C2CC(=O)N(c3ccccc3)C2)no1 (stereo not given) the results were Cardiac RTF inh inactive, CRFBP-R2 agonist inactive, IDE cell inh inactive, IDE act inactive, TPT1 inh inactive and cardiac RTF act inactive.
OC1(c2cccc(C(F)(F)F)c2)CCN(c2ncnc3c2[nH]c2ccc(F)cc23)CC1 was read as Cardiac RTF inh inactive, CRFBP-R2 agonist inactive, IDE act inactive and cardiac RTF act inactive.
`Cc1ccc(S(=O)(=O)NC(=O)N(CCC#N)Cc2ccccc2)cc1` gave Cardiac RTF inh inactive, CRFBP-R2 agonist inactive, IDE cell inh inactive, IDE act inactive, TPT1 inh inactive and cardiac RTF act inactive.
`Cn1c(Cn2nnc3ccccc32)nnc1SCC(=O)N1c2ccccc2Sc2ccccc21` gave Cardiac RTF inh inactive, CRFBP-R2 agonist inactive, IDE cell inh inactive, IDE act inactive, TPT1 inh inactive and cardiac RTF act inactive.
CCC(C)n1c(-c2ccco2)nc2nc3ccccc3nc21 (stereo not given) was read as IDE cell inh inactive, TPT1 inh 27, TPT1 inh confirm inactive and RNase T1 inh inactive.
Screening CCOC(=O)c1c(-c2ccccc2)csc1/N=C/C1C(=O)CCCC1=O returned Cardiac RTF inh inactive, CRFBP-R2 agonist inactive, IDE cell inh inactive, IDE act inactive, TPT1 inh 114, cardiac RTF act inactive, TPT1 inh confirm inactive and RNase T1 inh 33.

Compound activity deposited in PubChem BioAssay by several laboratories.
